The whole screen tested about 310,000 compounds, of which about 14,000 (4.5%) showed an effect of 50% or more. Effects have a minus sign here. The sample as a whole holds a higher share of strong results than the screen did.
Each compound was assayed against human ether-à-go-go-related gene (hERG) potassium channel (human, UniProt Q12809) (assay: primary screen, population patch clamp on CHO cells stably expressing hERG; higher = less effect of the substance).
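Note: peak tail current of the secondary pulse compared with the same well before compound.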

Chain of human ether-à-go-go-related gene (hERG) potassium channel (Q12809 whole entry, looked up): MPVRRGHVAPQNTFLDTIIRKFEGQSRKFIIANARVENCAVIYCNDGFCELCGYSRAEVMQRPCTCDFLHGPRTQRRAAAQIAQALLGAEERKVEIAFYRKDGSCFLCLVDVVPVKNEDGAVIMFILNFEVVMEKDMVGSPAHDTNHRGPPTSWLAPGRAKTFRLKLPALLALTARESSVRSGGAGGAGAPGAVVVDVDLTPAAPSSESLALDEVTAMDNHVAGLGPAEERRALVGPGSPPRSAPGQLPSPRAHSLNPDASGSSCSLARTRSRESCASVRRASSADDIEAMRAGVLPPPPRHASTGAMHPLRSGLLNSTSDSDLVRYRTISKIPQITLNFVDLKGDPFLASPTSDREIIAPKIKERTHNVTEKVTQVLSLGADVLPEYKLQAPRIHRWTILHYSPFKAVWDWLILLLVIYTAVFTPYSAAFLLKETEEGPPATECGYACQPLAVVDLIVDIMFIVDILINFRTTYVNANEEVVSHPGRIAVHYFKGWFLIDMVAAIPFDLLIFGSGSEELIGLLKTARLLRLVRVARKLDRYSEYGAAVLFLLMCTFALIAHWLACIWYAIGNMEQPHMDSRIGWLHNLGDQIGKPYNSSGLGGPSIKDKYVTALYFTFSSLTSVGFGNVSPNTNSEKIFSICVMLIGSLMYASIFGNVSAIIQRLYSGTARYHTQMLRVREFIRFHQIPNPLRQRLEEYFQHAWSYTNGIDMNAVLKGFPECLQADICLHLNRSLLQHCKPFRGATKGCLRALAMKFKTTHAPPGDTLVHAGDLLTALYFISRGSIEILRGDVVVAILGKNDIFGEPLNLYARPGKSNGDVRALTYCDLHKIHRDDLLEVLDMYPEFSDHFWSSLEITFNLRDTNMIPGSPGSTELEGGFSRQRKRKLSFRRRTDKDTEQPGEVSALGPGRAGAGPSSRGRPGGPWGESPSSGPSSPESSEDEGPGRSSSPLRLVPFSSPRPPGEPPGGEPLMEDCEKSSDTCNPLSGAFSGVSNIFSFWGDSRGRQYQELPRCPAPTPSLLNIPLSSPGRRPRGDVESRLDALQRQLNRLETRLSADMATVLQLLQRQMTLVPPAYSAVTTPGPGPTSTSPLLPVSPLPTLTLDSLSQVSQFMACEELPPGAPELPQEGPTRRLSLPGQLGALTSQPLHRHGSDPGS

| Compound | hERG current change (%, negative = inhibition) at 10uM |
| --- | --- |
| Cc1cccc(C(=O)O/N=C2\CCS(=O)(=O)c3sccc32)c1 | 1.16% |
| CCC(=O)N1N=C(c2ccccc2)CC1c1ccc([N+](=O)[O-])cc1 (centres unmarked) | -53.4% |
| CC1CCCC(NS(=O)(=O)c2cc(Br)cnc2N)C1C (centres unmarked) | -8.36% |
| Nc1nnc(SCC(=O)Nc2ccc(F)c(Cl)c2)n1-c1ccccc1 | -70.7% |
| Cc1ccc(NS(=O)(=O)c2ccc3c(c2)n(C)c(=O)n3C)cc1C | 14.2% |
| CC1(c2ccccc2)NC(=O)N(CC(=O)Nc2ccccc2C(=O)N2CCCCC2)C1=O (centres unmarked) | 19.7% |
| Cc1nnc(SCC(=O)Nc2ncc(Cl)cc2Cl)n1Cc1ccccc1 | -15.6% |
| Nc1c2c(nc3ccccc13)CCC2.O=C(O)/C=C/C(=O)O | -18.2% |
| CN1CCN(CCCC(=O)c2ccc(C3CCCC3)cc2)CC1.Cl.O | -50% |
| CCOC(=O)C1=C(N)Oc2cc(O)ccc2C1c1cccc([N+](=O)[O-])c1 (centres unmarked) | -11.3% |
| COc1ccc(-c2nnc(SCC(N)=O)n2N)cc1 | 6.29% |
| CCOc1ccccc1OCCN1CCC(Cc2ccccc2)CC1.O=C(O)C(=O)O | -67.4% |
| Cc1ccc(CN2CCN(CC(=O)N/N=C/c3c[nH]c4ccccc34)CC2)cc1 | -36.3% |
| Cc1[nH]c2ccc(C(=O)N3CCN(C)CC3)cc2c1C | 30.8% |
| CCCc1c(C)nc2ccc(OC)cc2c1SCCC(=O)O | 10.4% |
| CCCN1CCC(=O)N([C@H](CSc2ccc(OC)cc2)c2ccccc2)CC1 | -76.5% |
| COCCN(C(=O)CSc1nnc(-c2ccccc2C)n1C)c1c(N)n(Cc2ccccc2)c(=O)[nH]c1=O | 38.4% |
| COc1cc(C(C)=O)ccc1OCC(O)CN1CCN(c2ccccn2)CC1 (centres unmarked) | -9.62% |
| CCOC(=O)C1(CCc2ccccc2)CCN(Cc2ccco2)CC1 | -76.5% |
| O=C(CN1CCOCC1)N1CCN(c2nnc(-c3ccccc3)c3ccccc23)CC1 | 7.35% |
| Cc1cccc(NC(=S)N2CCN(Cc3ccccc3)CC2)c1C | -13.2% |
| COc1ccc(CCN(C)CCC(=O)Nc2ccc(C)cc2)cc1OC.Cl | -64.3% |
| COc1ccc(CC(=O)NCC2CCCN(Cc3cc(OC)cc(OC)c3)C2)cc1 (centres unmarked) | -21% |

| Compound | hERG current change (%, negative = inhibition) at 10uM |
| --- | --- |
| O=C(COc1cccc(Cl)c1)Nc1ccc2c(c1)CCC2 | -3.73% |
| COc1ccc(OC)c(CCNC(=O)CCn2nc(C)c3c(C)n(-c4ccccc4)nc3c2=O)c1 | 18.5% |
| Cc1ccc(S(=O)(=O)Nc2cc(-c3ccccc3)nn2C)cc1Cl | 12.2% |
| CCN(Cc1ccccc1)S(=O)(=O)c1ccc(C(=O)N(CCCN(C)C)c2nc3ccc(F)cc3s2)cc1.Cl | -12.6% |
| COc1cccc(CNCC(O)(c2ccc(Cl)cc2)c2ccc(Cl)cc2)c1 | -12.2% |
| CC1CCN(C(=O)C2CCN(CCCc3ccccc3)CC2)CC1.O=C(O)C(=O)O | -62.3% |
| COc1cccc(COc2ccc3c(C)c(Cc4ccccc4)c(=O)oc3c2)c1 | 6.98% |
| O=C(c1ccc(S(=O)(=O)N2CCOCC2)cc1)N1CCN(c2ccc(F)cc2)CC1 | -5.3% |
| COc1ccc(-c2nnc(N3CCOCC3)c3ccccc23)cc1 | -2.78% |
| Cn1c(OCc2cccnc2)nc2c1c(=O)n(Cc1ccc(F)cc1)c(=O)n2C | -51.9% |
| CC(C)CCn1c(=O)c2sccc2n2c(CCCC(=O)N3CCN(c4ccccn4)CC3)nnc12 | -65% |
| COc1cc(OC)c(OC)cc1CN1CCCC(C(=O)N2CCCCC2)C1.O=C(O)C(=O)O (centres unmarked) | -1.45% |
| Cc1nn(C(C)C(=O)NCCCN(Cc2ccccc2)C(C)C)c(=O)c2c1sc1ccccc12 (centres unmarked) | -11.7% |
| COC(=O)C1CCN(C(=O)Nc2ccccc2)CC1 | 24.3% |
| O=C(Nc1cnn(Cc2ccc(F)cc2)c1)C(c1ccccc1)c1ccccc1 | -30.1% |
| O=C(N/N=C/c1ccoc1)c1ccccc1Br | 16.9% |
| CSc1ccc(-c2nc(CN(C)C3CCOC3)c(C)o2)cc1 (centres unmarked) | -31.4% |
| CCCNS(=O)(=O)c1ccc(OCC(=O)NCc2ccc3c(c2)OCO3)cc1 | -23.8% |
| COC(=O)CSc1nnc(SCc2ccc(Cl)cc2)s1 | -0.477% |
| CCOc1ccccc1CN1CCN(Cc2csc(C(C)=O)c2)CC1CCO (centres unmarked) | -44.5% |
| Cc1ccc(NC(=O)N2CCC(NC(=O)c3ccco3)CC2)cc1 | 4.55% |
| Cl.O=C(CN1CCC(n2nnc3cc(F)ccc32)CC1)NCc1ccco1 | -35.6% |
| Cc1cccc(C)c1N1CCc2cn[nH]c21 | 8.17% |

| Compound | hERG current change (%, negative = inhibition) at 10uM |
| --- | --- |
| COc1ccc(C2CC(C(F)(F)F)n3nc(C(=O)Nc4ccc5c(c4)OCO5)cc3N2)cc1 (centres unmarked) | 10.5% |
| COc1ccc(N(CC(O)Cn2c(C)nc3ccccc32)S(=O)(=O)c2ccc(C)cc2)cc1 (centres unmarked) | -11.5% |
| O=P(O)(c1ccccc1)c1ccccc1O | -7.16% |
| O=C(CN1CCN(S(=O)(=O)c2ccc(F)cc2)CC1)c1ccc(O)c(O)c1 | -34.9% |
| COc1cccc(-c2nnc(SCc3nc4ccccc4s3)n2C)c1 | -29% |
| Cn1c(SCC(=O)Nc2ccccc2F)nnc1-c1cccs1 | -24.2% |
| CC1=CC(=O)C(C(C)C)=C/C1=N/OC(=O)c1cccc([N+](=O)[O-])c1 | 7.36% |
| OCCC1CN(Cc2ccc(F)cc2)CCN1CCc1ccccc1 (centres unmarked) | -74.2% |
| O=C(/C=C/c1ccc(Cl)cc1)N1CCN(c2ccccc2[N+](=O)[O-])CC1 | -75.4% |
| CC(=O)Nc1ccc2nc(SCC(=O)N3CCOCC3)sc2c1 | 18.9% |
| COCCn1c(=S)[nH]c2cc(C(=O)NCCc3ccccc3)ccc2c1=O | -2.2% |
| O=C(Nc1ccccc1O)c1ccc(C(=O)c2ccccc2)o1 | 11.2% |
| O=C(CCc1ccncc1)NC1CCCc2c1cnn2-c1cc(F)cc(F)c1 (centres unmarked) | -56.5% |
| O=C(NC(=S)NCCc1ccccn1)c1ccco1 | 17.4% |
| O=C(O)C1CCCC2CN3CCc4c([nH]c5ccccc45)C3C(O)C21 (centres unmarked) | 13.7% |
| COc1cccc(CN2CCC(n3nccc3NC(=O)CCCc3ccccc3)CC2)c1O | -75.9% |
| CCn1c(N2CCN(CC(=O)Nc3cccc(C)c3C)CC2)nc2ccccc21 | -63.6% |
| CCN(CC)CCC(c1ccc2c(c1)OCO2)c1c(O)cc(OC)cc1OC (centres unmarked) | -73.4% |
| COC(=O)c1ccc(NC(=O)N2CCC(O)(c3cccnc3)CC2)cc1 | 9.11% |
| COc1cc(CN(C)Cc2cc(=O)oc3cc(C)c(Cl)cc23)ccc1OC(F)F | 12% |
| CN(C)S(=O)(=O)c1ccc2c(c1)C(=O)c1cc(S(=O)(=O)N(C)C)ccc1CC2 | 7.08% |
| COC(=O)c1sccc1N/N=C/c1cccc(Oc2ccccc2)c1 | -7.09% |
| CCCN1C2CCCC1CC(NC(=O)c1ccc(C(C)(C)C)cc1)C2 (centres unmarked) | -37.1% |

| Compound | hERG current change (%, negative = inhibition) at 10uM |
| --- | --- |
| Cc1ccccc1NC(=O)c1ccccc1O | 9.03% |
| Cc1cnc(NC(=O)CN(C)S(=O)(=O)c2ccc(Cl)cc2)s1 | -1.68% |
| CC1CCN(C(=O)CSc2nc3ccccc3c(=O)n2Cc2ccc3c(c2)OCO3)CC1 | -13.6% |
| CCOC(=O)N1CCC(c2cc(=O)n3[nH]cc(C(=O)OC)c3n2)CC1 | 9.34% |
| CC(=O)Nc1ccc(NC(=O)CSc2ccc3nnc(-c4ccccn4)n3n2)cc1 | 17.7% |
| CC(OC(=O)/C=C/c1ccc(Br)cc1)C(=O)N1CCOCC1 (centres unmarked) | -10.8% |
| CCOc1ccc(N(CC(=O)Nc2cccnc2)S(=O)(=O)c2ccc(C)cc2)cc1 | -5.5% |
| CCC(C)NC(=O)CCc1nnc2ccc(N3CCC(C)CC3)nn12 (centres unmarked) | 3.66% |
| Cc1ccc(Nc2nnc(SCC(=O)Nc3ccccc3[N+](=O)[O-])s2)cc1 | 7.88% |
| CC(Sc1cnc2ccccc2n1)C(=O)O (centres unmarked) | 15.9% |
| Cc1ccc(-c2csc(NC(=O)c3ccc(Br)cc3)c2C(=O)O)cc1 | 46.9% |
| O=C(COC(=O)C1CCN(C(=O)c2ccc(Cl)cc2)CC1)Nc1ccccc1F | -56.9% |
| COc1c(C)cc(C(=O)C2CCCN(C3CCOCC3)C2)cc1C (centres unmarked) | -15.2% |
| Cc1ccc(NC(=O)/C(=C\c2ccccc2)NC(=O)/C=C/c2ccccc2)cc1 | -12.9% |
| CS(=O)(=O)N1CCN(c2ccccc2NC(=O)c2cc(Br)ccc2Cl)CC1 | -30.3% |
| COc1ccccc1NC(=O)CN1C(=O)NC(CC(C)C)C1=O (centres unmarked) | 4.37% |
| O=C(Nc1ccc(Cl)cc1)C1=Cc2ccccc2OC1 | -9.34% |
| CCOc1ccc(CCNC(=O)COC(=O)Cc2ccc(F)cc2)cc1OCC | -26.6% |
| COc1ccc(NC(=O)CCN2CCCCCC2)cc1 | -12.3% |
| O=C(Nc1ccc(F)cc1)c1ccc2c(=O)n3c(nc2c1)CCCCC3 | -51.8% |

Source: article PMC4336329 (PLoS ONE, 2015)
